From PubChem BioAssay (NCI)
The panel holds about 83,000 compounds, 20% with a hit somewhere; the sample as a whole holds those more often.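 Interpretation: 100, growth as untreated; towards 0, rising growth inhibition; 0, no net growth; 0 to -100, cell death. Compounds scoring below 10 were considered active.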 Calls of active or inactive are those of the source.

How the values were obtained:
Experiment in all cases: NCI-60 one-dose screen, 48 h (100 = growth as untreated, 0 = no growth, -100 = all killed)
HCT-15 colon = conditions: 10 µM unless noted
HT29 colon = conditions: 10 µM unless noted
SNB-75 CNS = conditions: 10 µM unless noted
U251 CNS = conditions: 10 µM unless noted
PC-3 prostate = conditions: 10 µM unless noted
SK-MEL-5 melanoma = conditions: 10 µM unless noted
UACC-62 melanoma = conditions: 10 µM unless noted
LOX IMVI melanoma = conditions: 10 µM unless noted
SK-MEL-28 melanoma = conditions: 10 µM unless noted
EKVX NSCLC = conditions: 10 µM unless noted
SN12C renal = conditions: 10 µM unless noted
UO-31 renal = conditions: 10 µM unless noted
TK-10 renal = conditions: 10 µM unless noted
ACHN renal = conditions: 10 µM unless noted
CAKI-1 renal = conditions: 10 µM
A498 renal = conditions: 10 µM unless noted
CCRF-CEM leukemia = conditions: 10 µM unless noted
MOLT-4 leukemia = conditions: 10 µM unless noted
SK-MEL-2 melanoma = conditions: 10 µM unless noted
SNB-19 CNS = conditions: 10 µM unless noted

Measured: growth

COc1ccc(N)cc1C(=O)Nc1cccc(-c2cc(=O)c3c(OC)c(OC)c(OC)cc3o2)c1
inactive: HCT-15 colon 44.7% | HT29 colon 56.5% | SNB-75 CNS 93.1% | U251 CNS 49.9% | PC-3 prostate 74.1% | SK-MEL-5 melanoma 41% | UACC-62 melanoma 61.2% | LOX IMVI melanoma 44.3% | SK-MEL-28 melanoma 86.6% | EKVX NSCLC 84.8% | SN12C renal 49.7% | UO-31 renal 29.4% | TK-10 renal 81.5% | ACHN renal 52.3% | CAKI-1 renal 43.1% | A498 renal 63.1% | CCRF-CEM leukemia 34% | MOLT-4 leukemia 48.2%

Cc1ccc(-n2cc(/C=C/C(=O)c3ccc(S(C)(=O)=O)cc3)c(-c3ccc(S(C)(=O)=O)cc3)n2)cc1
inactive: HCT-15 colon 37.6% | HT29 colon 70.5% | SNB-75 CNS 102% | U251 CNS 95.6% | PC-3 prostate 86.6% | SK-MEL-5 melanoma 94.4% | UACC-62 melanoma 78.1% | LOX IMVI melanoma 74.5% | SK-MEL-28 melanoma 92.9% | SK-MEL-2 melanoma 107% | EKVX NSCLC 93.2% | SN12C renal 89.7% | UO-31 renal 85.5% | TK-10 renal 127% | ACHN renal 93.3% | CAKI-1 renal 89.2% | A498 renal 84.6% | CCRF-CEM leukemia 77.5% | MOLT-4 leukemia 71.9%

O=S(=O)(Nc1ccc(C2CC2)cc1)c1ccc(-c2cnc(C3CC3)o2)cc1
inactive: HCT-15 colon 39.9% | HT29 colon 38.4% | SNB-75 CNS 53.8% | U251 CNS 68.7% | PC-3 prostate 63.1% | SK-MEL-5 melanoma 74.7% | UACC-62 melanoma 48.5% | LOX IMVI melanoma 55.7% | SK-MEL-28 melanoma 73.2% | SK-MEL-2 melanoma 64.8% | EKVX NSCLC 78.4% | SN12C renal 75% | UO-31 renal 71.3% | TK-10 renal 101% | ACHN renal 87.6% | CAKI-1 renal 27.5% | A498 renal 60% | CCRF-CEM leukemia 57.9% | MOLT-4 leukemia 41.3%

C/C(=N\NC(=S)Nc1ccc(Br)cc1)c1cc2ccccc2oc1=O
active: SK-MEL-5 melanoma -24.7% | UACC-62 melanoma -20.5% | CAKI-1 renal 9.07%
inactive: HCT-15 colon 10% | HT29 colon 90.3% | SNB-75 CNS 17.5% | U251 CNS 17.8% | PC-3 prostate 26.7% | LOX IMVI melanoma 14% | SK-MEL-28 melanoma 21.6% | EKVX NSCLC 40.6% | SN12C renal 35.2% | TK-10 renal 42.4% | ACHN renal 14.9% | CCRF-CEM leukemia 12.5% | MOLT-4 leukemia 18.1%

COc1ccc(/C=C/C(=O)c2nnn(-c3ccc(C(=O)O)cc3)c2C)cc1OC
inactive: HCT-15 colon 89.6% | HT29 colon 102% | SNB-75 CNS 99.1% | U251 CNS 93.8% | PC-3 prostate 97.7% | SK-MEL-5 melanoma 103% | UACC-62 melanoma 90.3% | LOX IMVI melanoma 76.2% | SK-MEL-28 melanoma 107% | SK-MEL-2 melanoma 101% | EKVX NSCLC 93.9% | SN12C renal 92.2% | UO-31 renal 79.3% | TK-10 renal 113% | ACHN renal 91.4% | CAKI-1 renal 95.9% | CCRF-CEM leukemia 87.7% | MOLT-4 leukemia 97.7%

CC(=O)Nc1ccc(NC(=O)Nc2cccc(-c3nc(-c4ccc(NC(=O)c5cccs5)cc4Cl)no3)c2)cc1C(F)(F)F
inactive: HCT-15 colon 20.2% | UO-31 renal 14.4%
active: HT29 colon -36.4% | SNB-75 CNS -73.2% | SNB-19 CNS -33.7% | U251 CNS -57.4% | SK-MEL-5 melanoma -77.8% | UACC-62 melanoma -82.4% | LOX IMVI melanoma -88% | SK-MEL-28 melanoma -90.1% | EKVX NSCLC -35.9% | SN12C renal -64.5% | TK-10 renal -32.7% | ACHN renal 3.84% | CAKI-1 renal -73.2% | CCRF-CEM leukemia 6.64% | MOLT-4 leukemia -0.998%

COc1cc2c3c(n(CCCN4CCCC4)c(=O)c2cc1OC)-c1cc2c(cc1C3=O)OCO2
active: HCT-15 colon -61.7% | HT29 colon -76% | SNB-75 CNS -74.6% | U251 CNS -96.2% | PC-3 prostate -64.5% | LOX IMVI melanoma -80.1% | SK-MEL-28 melanoma -74.1% | EKVX NSCLC -55.3% | TK-10 renal -86% | CCRF-CEM leukemia -11.9%
inactive: SK-MEL-5 melanoma 87.5% | UACC-62 melanoma 73.9% | SN12C renal 11.8% | UO-31 renal 40.4% | ACHN renal 55.6% | CAKI-1 renal 55.3% | A498 renal 80.2%

CC(C)C(=O)Nc1ccc(-c2nc(-c3cccc(O)c3)c(-c3ccnc(Br)c3)[nH]2)cc1
active: SNB-75 CNS 4.68% | MOLT-4 leukemia 9.54%
inactive: HCT-15 colon 65.6% | HT29 colon 41% | SNB-19 CNS 47% | U251 CNS 42.5% | SK-MEL-5 melanoma 42.7% | UACC-62 melanoma 31.8% | LOX IMVI melanoma 38.4% | SK-MEL-28 melanoma 50.3% | EKVX NSCLC 80.6% | SN12C renal 63.5% | UO-31 renal 24% | TK-10 renal 81.1% | ACHN renal 64.2% | CAKI-1 renal 45.1% | A498 renal 37.4% | CCRF-CEM leukemia 17.3%
